Pol beta inh – qHTS Assay for Inhibitors of DNA Polymerase Beta; P06746; Potency, µM (top dose mostly 114 µM), for the others: top-dose activity change, negative = inhibition, hits mostly inhibitors; Pol beta primer extension/strand displacement, fluorescence kinetic; actives 1.3% (n = 340,000); note: % is set by controls: 0 for no effect and ±100 for the full control effect
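Reaction started by 50 nM substrate onto compound-treated Pol beta (10 nM, 15 min preincubation, room temperature); plates read at 0 min and 10 min. Normalized concentration-effect data fitted by four-parameter Hill equation.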
Pol iota inh – qHTS for Inhibitors of Polymerase Iota | Pol iota fluorescent replication assay, 10 min | actives 1% (n = 390,000) | DNA polymerase iota (Homo sapiens), Q9UNA4 | Potency, µM (highest dose often 115 µM), for the others: top-dose activity, negative = inhibition, hits mostly inhibitors
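Pol iota at 10 nM preincubated 15 min with compounds at room temperature; reaction started with fluorescent substrate, 50 nM final. Fluorescence read kinetically at 0 and 10 min; buffer-only wells as negative control.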
TDP1 inh – qHTS Assay for Inhibitors of Tyrosyl-DNA Phosphodiesterase (TDP1); Tyrosyl-DNA phosphodiesterase 1 (Homo sapiens), Q9NUW8; Potency, µM (top dose mostly 130 µM), inactives show top-dose activity change, negative = inhibition, usual class: inhibitors; actives 0.28% (n = 350,000); AID 485290, 2010; recombinant TDP1, AlphaScreen DNA substrate cleavage; note: % is set by controls: 0 for no effect and ±100 for the full control effect; nearly all actives have a fitted effect of over 40% in size
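Signal: AlphaScreen proximity between streptavidin donor and anti-FITC acceptor beads on intact substrate. Reaction: Tdp1 1 nM, substrate 15 nM final, 5 min RT after 15 min compound preincubation.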
Pol kappa inh – qHTS for Inhibitors of Polymerase Kappa; DNA polymerase kappa (Homo sapiens), Q9UBT6; purified Pol kappa, fluorescent DNA synthesis assay, 10 min; Potency, µM (series often up to 107 µM), for the others: top-dose activity, negative = inhibition, actives largely listed as inhibitors; actives 0.53% (n = 400,000); AID 588579, 2011; note: % is set by controls: 0 for no effect and ±100 for the full control effect
Target sequence (Q9UBT6 whole entry, looked up): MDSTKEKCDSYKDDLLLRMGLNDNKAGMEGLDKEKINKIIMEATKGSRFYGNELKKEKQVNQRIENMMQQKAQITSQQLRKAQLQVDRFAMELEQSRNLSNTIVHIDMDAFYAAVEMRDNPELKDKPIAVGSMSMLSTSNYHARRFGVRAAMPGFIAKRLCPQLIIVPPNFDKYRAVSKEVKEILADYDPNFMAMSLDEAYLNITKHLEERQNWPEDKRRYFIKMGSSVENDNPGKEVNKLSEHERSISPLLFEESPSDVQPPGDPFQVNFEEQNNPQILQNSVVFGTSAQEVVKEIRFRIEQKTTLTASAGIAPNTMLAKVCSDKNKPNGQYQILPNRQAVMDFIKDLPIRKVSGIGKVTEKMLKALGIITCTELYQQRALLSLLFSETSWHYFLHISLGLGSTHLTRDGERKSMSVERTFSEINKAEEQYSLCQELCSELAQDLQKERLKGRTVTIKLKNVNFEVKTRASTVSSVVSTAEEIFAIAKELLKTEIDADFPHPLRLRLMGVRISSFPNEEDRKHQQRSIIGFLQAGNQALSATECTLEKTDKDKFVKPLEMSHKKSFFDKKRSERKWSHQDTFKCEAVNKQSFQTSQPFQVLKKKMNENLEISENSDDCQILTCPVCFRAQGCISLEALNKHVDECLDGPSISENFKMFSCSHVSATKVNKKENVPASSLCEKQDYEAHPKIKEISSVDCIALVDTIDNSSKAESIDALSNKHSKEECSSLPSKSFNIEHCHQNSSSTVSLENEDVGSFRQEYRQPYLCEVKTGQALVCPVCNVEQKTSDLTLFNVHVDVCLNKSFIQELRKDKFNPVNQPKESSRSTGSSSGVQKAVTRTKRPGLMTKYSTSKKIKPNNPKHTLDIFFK
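Readout: fluorescence, taken kinetically at 0 and 10 min. Conditions: 10 nM Pol kappa, 15 min RT compound preincubation, 50 nM substrate final. Controls: enzyme-free buffer wells.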
FEN1 inh – qHTS Assay for the Inhibitors of Human Flap endonuclease 1 (FEN1). P39748. Potency, µM (highest dose often 114 µM), inactives show at the highest dose activity change, negative = inhibition, actives largely listed as inhibitors. actives 0.35% (n = 390,000). Recombinant FEN1 flap cleavage, fluorescence, 15 min; note: % is set by controls: 0 for no effect and ±100 for the full control effect; nearly all actives have a fitted effect of over 65% in size
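Quantitative HTS format: each compound was titrated, incubated with 10 nM nuclease for 15 min at room temperature, then challenged with flap substrate at 50 nM final. Signal change over 15 min gave concentration–effect curves.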
Pol eta inh – qHTS for Inhibitors of Polymerase Eta; DNA polymerase eta (Homo sapiens), Q9Y253; recombinant Pol eta, fluorescent DNA replication assay; Potency, µM (titrated, usually from 114 µM), for inactives: top-dose activity change, negative = inhibition, actives largely listed as inhibitors; actives 1.2% (n = 390,000); AID 588591, 2011; note: % is set by controls: 0 for no effect and ±100 for the full control effect
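Pol eta (10 nM) was preincubated with compounds for 15 min at room temperature, after which fluorescent replication substrate (50 nM final) was added to start the reaction. Fluorescence was read kinetically at 0 and 10 min.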
Starred values were filed as active, the others as inactive; u = inconclusive; x = not tested or not shown; ! = not active in a repeat; [ ] = another dose, or the depositor's remark. Compounds with a hit are over-represented: about 2.4% of the library has one in this group of screens. Calls come from the whole dose curve; as a rule, active = well fitted curve in the direction sought with a large enough effect; inconclusive = small, poorly fitted or top-dose-only effect, or another doubt; inactive = no such curve, though single readings can be large; an effect the other way counts as inactive or inconclusive. Potency is the fitted concentration of half-maximal effect.

SMILES	Pol beta inh	Pol iota inh	TDP1 inh	Pol kappa inh	FEN1 inh	Pol eta inh
COc1ccc(/C=C2\SC(=N)N(c3nccs3)C2=O)cc1OC	u	23%	3%	-21%	79µM*	u
CCOC(=O)c1sc(NC(=O)C2CC=CCC2C(=O)O)nc1C (stereo unspecified)	45µM*	u	22µM*	-6%	-15%	79µM*
CC(=O)N(C)C1=C(O)c2ccccc2C(=O)C1=O	-1%	28µM*	-6%	-15%	-12%	-4%
CCOC(=O)c1sc(NC(C)=O)nc1C	-19%	37%	0%	-4%	-4%	-8%
CCN1C(=O)CC2CCCC1C2 (stereo unspecified)	x	-2%	x	-8%	4%	-12%
OCCN1CCN(C(c2cccs2)c2ccc3cccnc3c2O)CC1 (stereo unspecified)	34%	x	7.1µM*	x	x	x
CCOC(=O)C1=C(C)NC(=O)NC1c1ccc(C)o1 (stereo unspecified)	4%	56µM*	-5%	u	12%	u
COc1cc(C(=O)Nc2ccc3c(c2)C(=O)c2ccccc2C3=O)cc(OC)c1OC	u	24%	1%	-9%	4%	u
Cc1ccc(S(=O)(=O)N2CCC(C(=O)OC3CCOC3=O)CC2)cc1C (stereo unspecified)	x	43%	-5%	-2%	-7%	-11%
Cc1cnc(C(=O)OCC(=O)Nc2sc3c(c2C#N)CCC3)cn1	x	u	1%	-24%	-4%	22µM*
CCc1cc2c(=O)c(-c3nc4ccccc4n3C)coc2c(CN2CCC(C)CC2)c1O	43%	22%	x	6%	1%	-25%
CC1(C)OB(c2cnc(C#N)nc2)OC1(C)C	x	-21%	x	-8%	18%	x
O=C(CCNS(=O)(=O)c1ccc(Br)cc1)NC1CCCCC1	1%	-19%	0%	-10%	0%	-6%
C=C/C(C)=C/C[C@H]1C(=C)CCC2[C@](C)(C(=O)O)CCC[C@@]21C (stereo partly specified)	x	u	x	u	-2%	8.9µM*
COc1ccc(C(=O)n2nc(-c3ccco3)nc2N)cc1	25µM*	16%	0%[56.1 µM]	1%	4%	-4%
O=C(O)COc1ccccc1/C=N/NC(=O)c1ccncc1	x	x	x	0%[19.4 µM]	x	x
Cc1ccc(NC(=O)CCCn2c(=O)c3cccn3c3cccnc32)c(Cl)c1	-8%	-3%	10%	-6%	17%	20%
O=C(COC(=O)c1ccc(Br)o1)Nc1nc2c(F)c(F)c(F)cc2s1	11µM*	-29%	9%	u	0%	56µM*
CC(C)c1nnc(NC(=O)c2ccc(N3C(=O)CCC3=O)cc2)s1	u	14%	0%	16%	-3%	-8%
COc1cc(OC)c(OC)cc1/C=N/NC(=O)c1cc(-c2cccn2C)n[nH]1	-3%	18%	8%	-14%	3%	-7%
CCC(=O)OC1(C)C(=O)C=C2C=C(CCCCNC(=O)OC(C)(C)C)OC=C2C1=O (stereo unspecified)	x	x	6%	x	x	x
CCN(CC)c1ccc(CN(C(=O)c2cc(=O)c3ccccc3o2)C2CCS(=O)(=O)C2)cc1 (stereo unspecified)	23%	15%	4%	7%	-11%	-16%
O=C(C1COc2ccccc2O1)N1CCCC1 (stereo unspecified)	-22%	-1%	0%	9%	-5%	-11%
O=C(NCCc1cn2ccccc2n1)c1cc(COc2ccc3ncccc3c2)on1	40µM*	36%	3%	-23%	0%	-10%
COc1ccc(-n2c(SCC(=O)NCc3ccco3)nc3sc4c(c3c2=O)CCN(C)C4)cc1	u	32µM*	2%	-24%	-2%	u
SMILES	Pol beta inh	Pol iota inh	TDP1 inh	Pol kappa inh	FEN1 inh	Pol eta inh
COc1cc(O)cc(OC)c1OC	x	x	3%[56.1 µM]	-3%[60.1 µM]	x	x
CC1Cc2cc(/C(O)=C3/C(=O)C(=O)N(CC4CCCO4)C3c3ccco3)ccc2O1 (stereo unspecified)	22µM*	u	x	-25%	-8%	14µM*
O=C(CNC(=O)c1cccc(-n2cccc2)c1)Nc1ccccc1Br	x	x	x	x	x	32µM*
COc1cc(F)c(S(=O)(=O)N2CCN(S(=O)(=O)c3cccc(NC(C)=O)c3)CC2)c(F)c1	x	x	2%	x	x	x
Fc1ccc(-c2nc3ccccc3c3nc4ccccc4n23)cc1	1%	0%	-3%	1%	5%	-8%
O=C(NCc1ccc(/C=c2\sc3n(c2=O)CCN=3)o1)C(=O)Nc1ccccc1	4.5µM*	x	-2%	x	x	x
COc1cccc2cc(C(=O)NCc3ccco3)c(=Nc3ccc(C(=O)O)cc3)oc12	-8%	8%	-7%	0%	u	89µM*
CCCCNC(=O)C1CCN(S(=O)(=O)c2cc(Br)cc3c2N(C(=O)CC)CC3)CC1	2%	-25%	4%	-21%	-21%	-10%
O=C(O)C1CC=CCC1C(=O)Nc1ccc2c(c1)OCCO2 (stereo unspecified)	20µM*	-16%	x	-4%	-1%	u
